According to PubChem BioAssay (NCATS):
Where “and” joins values, the source holds several entries; their conditions need not be identical. Equal entries are not always repeated. Inconclusive results are not listed. Entries that show only a call come without a potency. Calls of active or inactive are those of the source. Calls follow the shape of the dose curve; as a rule, active = well fitted inhibition curve with a large enough effect; inconclusive = small, poorly fitted or top-dose-only effect; inactive = flat fitted curve, though single readings scatter.

System: HEK293T
Test: qHTS assay to identify novel small-molecules to repurpose for Merkel cell carcinoma treatment (AID 1296009); also: nearly all actives have a fitted effect of over 60% in size
Conditions: MCC and control cell lines, CellTiter-Glo viability, 72 h; at 44.8 µM (top of the series) unless noted
Procedure, shortened: (§1)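 Viability readout: ATP luminescence (CellTiter-Glo) after 72 hr drug exposure at 37 degree celsius. Dose-response format was 8 points for NPC and 11 points for MIPE; data normalized to in-plate controls.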
Potency is read from the fitted curve at half-maximal effect.

Compound	outcome
C[C@H](Cn1cnc2c(N)ncnc21)OCP(=O)(O)O	inactive
CNC[C@H](O)c1ccc(O)c(O)c1	inactive [at 17.4 µM]
Cc1cc(=O)oc2cc(O)ccc12	inactive
C[C@@H](N)C1CCC(C(=O)Nc2ccncc2)CC1 (some centres not stated)	inactive
Nc1ccn([C@@H]2O[C@H](CO)[C@@H](O)C2O)c(=O)n1 (some centres not stated)	inactive
CCOc1cc(CC(=O)N[C@@H](CC(C)C)c2ccccc2N2CCCCC2)ccc1C(=O)O	inactive
Cc1ccc(C(=O)c2cc(O)c(O)c([N+](=O)[O-])c2)cc1	inactive
COc1cc2c(cc1OC)C1CC(=O)C(CC(C)C)CN1CC2 (configuration not stated)	inactive
CNC[C@@H](O)[C@@H](O)[C@H](O)[C@H](O)CO	inactive
O=C(NCCO[N+](=O)[O-])c1cccnc1	inactive
Clc1ccc2c(N3CCN(CCCN4CCN(c5ccnc6cc(Cl)ccc56)CC4)CC3)ccnc2c1	inactive [at 17.4 µM]
Nc1nc(OCc2ccccc2)c2[nH]cnc2n1	inactive

System: MCC-13
Test: as above
Conditions: MCC and control cell lines, CellTiter-Glo viability, 72 h; series mostly up to 46 µM; activity change, negative = cytotoxicity: at the top concentration
Procedure, shortened: as §1

Compound	activity change, negative = cytotoxicity	Potency
C[C@H](Cn1cnc2c(N)ncnc21)OCP(=O)(O)O	4.84% (inactive)	–
N[C@@H](Cc1cc(I)c(Oc2cc(I)c(O)c(I)c2)c(I)c1)C(=O)O	–	inactive
COc1ccccc1N1CCN(CCN(C(=O)C2CCCCC2)c2ccccn2)CC1	4.3% (inactive)	–
CNC[C@H](O)c1ccc(O)c(O)c1	–	inactive
Nc1ncn([C@H]2C[C@H](O)[C@@H](CO)O2)c(=O)n1	–	inactive
Cc1cc(=O)oc2cc(O)ccc12	–	inactive
Nc1ccc(S(N)(=O)=O)cc1	–	inactive
C[C@@H](N)C1CCC(C(=O)Nc2ccncc2)CC1 (some centres not stated)	-25.2% (inactive)	–
CCCCc1ccc2nc(NC(=O)OC)[nH]c2c1	–	296 nM (active) and 53.1 nM (active)
COc1cc(OC)c(C(=O)CCCN2CCCC2)c(OC)c1	–	inactive
Cc1nc(Nc2ncc(C(=O)Nc3c(C)cccc3Cl)s2)cc(N2CCN(CCO)CC2)n1	–	168 nM (active)
CN1CCC(=C2c3ccccc3CCc3sccc32)CC1	–	inactive
CCN(CC)CCOc1ccc(Cc2ccccc2)cc1	–	inactive
CCOC(=O)c1c(C)n(C)c2ccc(O)cc12	–	inactive
Cc1cc(=O)c2c(O)c3c(O)cc(=O)c4c3c3c(cc(O)c1c23)C(C)(C)C=4O	–	inactive
Nc1ccn([C@@H]2O[C@H](CO)[C@@H](O)C2O)c(=O)n1 (some centres not stated)	-3.1% (inactive)	–
O=C(O)c1cccnc1Nc1cccc(C(F)(F)F)c1	–	inactive
CCC(C)(Oc1ccc(C2(c3ccc(OC(C)(CC)C(=O)O)cc3)CCCCC2)cc1)C(=O)O (configuration not stated)	3.15% (inactive)	–
CC1Cc2ccccc2N1NC(=O)c1ccc(Cl)c(S(N)(=O)=O)c1 (configuration not stated)	–	inactive

Compound	activity change, negative = cytotoxicity	Potency
CCOc1cc(CC(=O)N[C@@H](CC(C)C)c2ccccc2N2CCCCC2)ccc1C(=O)O	5.27% (inactive)	–
Cc1ccc(C(=O)c2cc(O)c(O)c([N+](=O)[O-])c2)cc1	–	inactive
Cc1nccn1CC1CCc2c(c3ccccc3n2C)C1=O (configuration not stated)	–	inactive
CC(S)C(=O)NCC(=O)O (configuration not stated)	–	inactive
COCCCOc1ccnc(CS(=O)c2nc3ccccc3[nH]2)c1C (configuration not stated)	–	inactive
CC(C)c1ccc2oc3nc(N)c(C(=O)O)cc3c(=O)c2c1	–	inactive
COc1cc2c(cc1OC)C1CC(=O)C(CC(C)C)CN1CC2 (configuration not stated)	-5.64% (inactive)	–
CNC[C@@H](O)[C@@H](O)[C@H](O)[C@H](O)CO	-0.168% (inactive)	–
Cc1ccc(Nc2nccc(N(C)c3ccc4c(C)n(C)nc4c3)n2)cc1S(N)(=O)=O	–	inactive
O=C(NCCO[N+](=O)[O-])c1cccnc1	–	inactive
CC1(C)NC(=O)N(c2ccc([N+](=O)[O-])c(C(F)(F)F)c2)C1=O	–	inactive
Clc1ccc2c(N3CCN(CCCN4CCN(c5ccnc6cc(Cl)ccc56)CC4)CC3)ccnc2c1	-7.1% [at 16.1 µM] (inactive)	–
Oc1ccc(OCc2ccccc2)cc1	–	inactive
Cc1ccc(NC(=O)c2ccc(CN3CCN(C)CC3)cc2)cc1Nc1nccc(-c2cccnc2)n1	–	inactive
NC(=O)Cc1cccc(C(=O)c2ccccc2)c1N	–	inactive
c1cnc2cc3c(cc2n1)C1CNCC3C1	3.93% (inactive)	–
c1ccc2[nH]c(-c3cscn3)nc2c1	–	inactive
OC(CN1CCN(c2cccc(Cl)c2)CC1)C(c1ccccc1)c1ccccc1 (configuration not stated)	-0.567% (inactive)	–
Nc1nc(OCc2ccccc2)c2[nH]cnc2n1	0.123% (inactive)	–

System: MCC-26
Test: as above
Conditions: MCC and control cell lines, CellTiter-Glo viability, 72 h; series mostly up to 46 µM; activity change, negative = cytotoxicity: at the top concentration
Procedure, shortened: as §1

Compound	activity change, negative = cytotoxicity	Potency
C[C@H](Cn1cnc2c(N)ncnc21)OCP(=O)(O)O	1.85% (inactive)	–
N[C@@H](Cc1cc(I)c(Oc2cc(I)c(O)c(I)c2)c(I)c1)C(=O)O	–	inactive
COc1ccccc1N1CCN(CCN(C(=O)C2CCCCC2)c2ccccn2)CC1	3.99% (inactive)	–
CNC[C@H](O)c1ccc(O)c(O)c1	–	inactive
Nc1ncn([C@H]2C[C@H](O)[C@@H](CO)O2)c(=O)n1	–	inactive
Cc1cc(=O)oc2cc(O)ccc12	–	inactive
COc1cc(OC)c(C(=O)CCCN2CCCC2)c(OC)c1	–	inactive
CN1CCC(=C2c3ccccc3CCc3sccc32)CC1	–	inactive
CCN(CC)CCOc1ccc(Cc2ccccc2)cc1	–	inactive
CCOC(=O)c1c(C)n(C)c2ccc(O)cc12	–	inactive
Cc1cc(=O)c2c(O)c3c(O)cc(=O)c4c3c3c(cc(O)c1c23)C(C)(C)C=4O	–	inactive
O=C(O)c1cccnc1Nc1cccc(C(F)(F)F)c1	–	inactive
CC1Cc2ccccc2N1NC(=O)c1ccc(Cl)c(S(N)(=O)=O)c1 (configuration not stated)	–	inactive
CCOc1cc(CC(=O)N[C@@H](CC(C)C)c2ccccc2N2CCCCC2)ccc1C(=O)O	-4.23% (inactive)	–
Cc1nccn1CC1CCc2c(c3ccccc3n2C)C1=O (configuration not stated)	–	inactive
COCCCOc1ccnc(CS(=O)c2nc3ccccc3[nH]2)c1C (configuration not stated)	–	inactive
COc1cc2c(cc1OC)C1CC(=O)C(CC(C)C)CN1CC2 (configuration not stated)	-4.12% (inactive)	–
Cc1ccc(Nc2nccc(N(C)c3ccc4c(C)n(C)nc4c3)n2)cc1S(N)(=O)=O	–	inactive
O=C(NCCO[N+](=O)[O-])c1cccnc1	–	inactive
CC1(C)NC(=O)N(c2ccc([N+](=O)[O-])c(C(F)(F)F)c2)C1=O	–	inactive
Clc1ccc2c(N3CCN(CCCN4CCN(c5ccnc6cc(Cl)ccc56)CC4)CC3)ccnc2c1	-2.4% [at 16.1 µM] (inactive)	–
Cc1ccc(NC(=O)c2ccc(CN3CCN(C)CC3)cc2)cc1Nc1nccc(-c2cccnc2)n1	–	inactive
NC(=O)Cc1cccc(C(=O)c2ccccc2)c1N	–	inactive
c1cnc2cc3c(cc2n1)C1CNCC3C1	-0.754% (inactive)	–
c1ccc2[nH]c(-c3cscn3)nc2c1	–	inactive
OC(CN1CCN(c2cccc(Cl)c2)CC1)C(c1ccccc1)c1ccccc1 (configuration not stated)	-2.75% (inactive)	–
Nc1nc(OCc2ccccc2)c2[nH]cnc2n1	-7.27% (inactive)	–
